AGP1-GFP MLPCN: modulators of TOR pathway AGP1-GFP in S. cerevisiae | S. cerevisiae AGP1-GFP multiplex flow cytometry, 3 h; GFP as percent of DMSO wells | 320,000 compounds, 0.02% hits | GFP response vs DMSO, % at 10 µM;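 active = GFP response relative to DMSO above a set limit, near screen average plus 3 SD, cut at about 150% in these data; inconclusive = fewer than 70 cells counted for the yeast strain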;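 note: median GFP channel fluorescence of the gated AGP1 strain per well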
CIT2-GFP yeast: yeast TOR pathway CIT2-GFP modulation; S. cerevisiae CIT2-GFP strain, flow cytometry, 3 h; 100 means same as DMSO wells; GFP response vs DMSO, % at 10 µM; 320,000 compounds, 0.065% hits;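 active = GFP response relative to DMSO above a set limit, near the screen mean plus 3 SD, cut at about 150% in these data; inconclusive = Fewer than 70 cells measured for a yeast strain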;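 note: ratio of well median GFP fluorescence to mean of DMSO wells on the plate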
RPL19A-GFP yeast: modulators of TOR pathway RPL19A-GFP in S. cerevisiae. S. cerevisiae RPL19A-GFP strain, flow cytometry, 3 h; hits give low values. percent response vs DMSO, % at 10 µM. 330,000 compounds, 0.3% hits;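 active = percent response vs DMSO below 50%; inconclusive = fewer than 70 events counted for the yeast strain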;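 note: median channel GFP fluorescence of the barcoded RPL19A-GFP strain; ratio of sample median GFP to plate DMSO average so 100% = DMSO; lower means less RPL19A-GFP as with rapamycin TOR inhibition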
LAP4-GFP MLPCN: alters LAP4-GFP fluorescence in TOR pathway yeast screen; GFP response vs DMSO, % at 10 µM; 320,000 compounds, 0.34% hits; S. cerevisiae LAP4-GFP multiplex, flow cytometry GFP, 3 h; median GFP as percent of DMSO wells;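 active = GFP response vs DMSO above a set limit, about the screen mean plus 3 SD, cut at about 150% in these data; inconclusive = under 70 cell events counted for the yeast strain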
MEP2-GFP yeast: yeast TOR pathway MEP2-GFP modulation. S. cerevisiae MEP2-GFP strain, flow cytometry GFP, 3 h; 100% = DMSO control level. GFP response vs DMSO, % at 10 µM. 330,000 compounds, 0.51% hits. AID 2016;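 active = GFP response versus DMSO above a set limit, roughly screen mean plus 3 SD, cut at about 180% in these data; inconclusive = fewer than 70 cells counted for a yeast strain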;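 note: median GFP fluorescence of the barcode-gated MEP2-GFP cells per well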
Myeloid diff 2: myeloid differentiation induction; 360,000 compounds, 1% hits; AID 624256; ER-HoxA9 myeloid progenitors, lysozyme-GFP differentiation, flow cytometry; calls only at 10 µM;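 active = normalized GFP-positive differentiation at or above the plate's own cutoff, the solvent-only control mean plus 3 SD; inconclusive = no clear call, values can overlap the other calls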;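 note: cells exposed to compound for four days before flow analysis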
Myeloid diff: myeloid differentiation induction; shares compounds with Myeloid diff 2; ER-HoxA9 myeloid progenitors, GFP/Mac1 double-positive flow; calls only; 2,300 compounds, 2% hits; AID 651706;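 active = share of green or green-and-red cells above 9 and 9% in run 1 or 4 and 3% in run 2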
GFP autofluor: compound fluorescence in myeloid differentiation counter-screen; shares compounds with Myeloid diff 2; ER-HoxA9 myeloid progenitors, no estrogen, GFP autofluorescence flow cytometry; vehicle wells 0%, positive control 100%; fluorescence response, % (test concentration not listed); 2,300 compounds, 7.4% hits; AID 651707;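 active = over 5% cells positive for green fluorescent reporter, or over 2% positive for both it and APC stain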;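 note: range taken on the double positive population between DMSO and positive control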
* marks the source's active call; other numbers are inactive results; i = inactive; ? = inconclusive; . = not tested or not shown; + = active, no number; [ ] = remark or other dose. Shown are actives, neighbours in structure and some others; about 1.8% of the full set was active somewhere.

SMILES	AGP1-GFP MLPCN	CIT2-GFP yeast	RPL19A-GFP yeast	LAP4-GFP MLPCN	MEP2-GFP yeast	Myeloid diff 2	Myeloid diff	GFP autofluor
COc1ccc(F)cc1C(=O)C1CCCN(C(=O)c2ccc(C(C)=O)s2)C1 (stereo unspecified)	107	107	103	97	102	i	.	.
O=C(NC1CCCC1)C(c1ccncc1)N(Cc1ccccc1)C(=O)Cc1cccs1 (stereo unspecified)	100	95	100	97	104	i	.	.
Cc1ccc(NC(=O)CSc2nc(N)cc(=O)[nH]2)cc1Cl	111	96	106	95	100	i	.	.
CN1c2ccccc2C(C)(C)C12C=Cc1cc(O)ccc1O2 (stereo unspecified)	101	116	97	120	131	+	i	53*
Cc1onc(-c2c(Cl)cccc2Cl)c1NC(=O)NNc1ccccc1	105	107	100	106	107	+	i	0
COc1ccc(C)cc1Cn1nnc2ccccc21	84	92	97	94	84	i	.	.
COc1cccc2cc(-c3nc4ccccc4[nH]3)c(=O)oc12	88	92	88	94	106	i	.	.
CCOC(=O)C(NC(C)=O)(NC(C)C)C(F)(F)F (stereo unspecified)	107	96	98	108	100	i	.	.
COc1nc(OC)nc(N2CCCCCC2)n1	103	103	96	105	103	i	i	1
CCCc1c(-c2ccc(F)cc2)ncn1CCc1ccccc1OC	.	.	.	.	.	i	.	.
Cc1ccnc(NC(=O)C2CCN(S(=O)(=O)c3ccc4ccccc4c3)CC2)c1	107	100	98	106	99	i	.	.
C=C1c2ccc(C)cc2NC(=O)N1c1ccccc1	94	92	92	108	102	.	.	.
COc1ccc(Cn2c(=O)c3[nH]cnc3n(-c3ccccc3C)c2=O)cc1	102	103	105	105	111	i	i	2
O=C(O)c1ccc(-c2ccc(/C=c3/sc4nc5ccccc5n4c3=O)o2)cc1Cl	?	?	28*[may fluoresce violet]	62	783*[may fluoresce violet]	i	i	0
CC(=O)N1CCN(C(=O)CCc2nc3ccccc3c(=O)[nH]2)CC1	.	96	95	97	101	+	i	0
CCCCCCn1c(=O)n2n(c1=O)[C@@H]1CN(S(=O)(=O)c3ccc(C)cc3)C[C@]1(O)[C@@H](OC(=O)Nc1c(C)noc1C)C2	.	.	.	.	.	i	.	.
COc1cc(NC(=S)NCCc2c[nH]c3ccccc23)c(OC)cc1Cl	108	101	105	111	104	i	.	.
COC(=O)c1ccc(C[n+]2ccccc2)cc1	94	106	94	83	91	i	.	.
COc1ccc(Cl)cc1S(=O)(=O)n1ccnc1	101	109	101	102	100	i	.	.
O=C(NCc1ccccc1)c1ccc(C(=O)NCc2ccccc2)cc1	.	.	.	.	.	i	.	.
COc1ccc(-c2cn[nH]c2C)cc1OC	97	98	93	98	96	i	.	.
CC(Sc1nn(-c2ccccc2)c(=S)s1)C(=O)NCC1CCCO1 (stereo unspecified)	107	97	103	107	106	i	i	0
CCC(c1nnnn1C(C)(C)C)N1CCN(C/C=C/c2ccccc2)CC1 (stereo unspecified)	.	.	.	.	.	i	.	.
CN(C)C(=O)CN(C)S(=O)(=O)c1ccc(Cl)cc1	100	104	98	101	96	i	.	.
NNC(=O)c1ccc(COc2ccc3ccccc3c2)o1	97	89	98	101	95	+	i	0
SMILES	AGP1-GFP MLPCN	CIT2-GFP yeast	RPL19A-GFP yeast	LAP4-GFP MLPCN	MEP2-GFP yeast	Myeloid diff 2	Myeloid diff	GFP autofluor
Cc1ccc(NC(=O)c2ccc([N+](=O)[O-])s2)cc1S(=O)(=O)N1CCOCC1	92	92	96	88	94	+	i	0
CCc1nc2ccc(C(=O)NCCCN(C)C)cn2c1N(C)Cc1ccc(OC)cc1	.	.	.	.	.	i	.	.
Cc1cc(C(=O)N/N=C/c2cc([N+](=O)[O-])ccc2O)c2ccccc2n1	97	102	100	91	101	i	.	.
FC(F)(F)c1ccc(-n2ccnc2)nc1	99	96	95	91	93	+	i	0
COc1ccc(S(=O)(=O)N(C)C)cc1NC(=O)COc1ccc2c(c1)CCC2	.	.	.	.	.	i	.	.
Cc1ccc(C2=NN(S(C)(=O)=O)C(c3cccs3)C2)cc1 (stereo unspecified)	112	95	105	111	105	i	i	0
CC1=Nc2nc(N3CCCCC3)c(C#N)c3c4c(nc(c23)N1)N(c1ccc(C(C)C)cc1)C(=O)C4	122	94	100	98	94	+	i	0
CC1=Nc2ccccc2/C1=C/c1sc(=N)n(-c2nccs2)c1O	98	100	100	124	101	i	i	47*
Cc1nc2ccccc2n1CC(O)COCC1CC=CCC1 (stereo unspecified)	100	99	103	97	104	+	i	0
CCOC(=O)c1sc(NC(=O)Nc2ccccc2F)nc1C	101	104	99	97	102	i	.	.
CS(=O)(=O)N1CCc2cc(-c3csc(NC(=O)C(c4ccccc4)c4ccccc4)n3)ccc21	103	90	96	95	99	i	.	.
O=C(NN1C(=O)c2ccccc2NC1c1ccco1)c1ccccc1 (stereo unspecified)	99	92	96	100	95	+	i	0
O=C(c1ccc2c(c1)OCO2)N1CCN=C1SCc1ccccc1	103	97	100	104	96	i	.	.
O=C1c2cccc3cccc(c23)C(=O)N1OS(=O)(=O)c1ccc(Br)cc1	108	108	107	99	104	?	.	.
Cc1noc(C)c1S(=O)(=O)Nc1ccc2c(c1)C(=O)N([C@H](C)CO)C[C@H](C)[C@@H](CN(C)C(=O)CCCN(C)C)OCCCC[C@@H](C)O2	.	.	.	.	.	i	i	0

Compound activity from PubChem BioAssay.
